Assay: HSE-luciferase reporter activators – cell-based (AID 1611)
Conditions: human cells, HSE-luciferase heat shock reporter; stronger effect = higher value

Row | Compound | fold change
1 | CN1CCC[C@@H]1CCO[C@](C)(c1ccccc1)c1ccc(Cl)cc1 | 0.87
2 | Cc1ccc(C(=O)C(C)CN2CCCCC2)cc1 (stereo not given) | 0.93
3 | CCCc1ncc(C[n+]2ccccc2C)c(N)n1 | 1.19
4 | CC[C@H]1CN2CCc3cc(OC)c(OC)cc3C2C[C@@H]1CC1NCCc2cc(OC)c(OC)cc21 (stereo not given in full) | 0.89
5 | CCN(CC)CCOC(=O)C1(C2CCCCC2)CCCCC1 | 0.64
6 | COc1ccc(C[C@H](N)C(=O)N[C@@H]2[C@@H](CO)OC(n3cnc4c(N(C)C)ncnc43)[C@@H]2O)cc1 (stereo not given in full) | 1.26
7 | CCCC(CCC)C(=O)O | 0.91
8 | Cn1nnnc1SCC1=C(C(=O)O)N2C(=O)C(NC(=O)C(O)c3ccccc3)C2SC1 (stereo not given) | 1.15
9 | CC(C)(Oc1ccc(CCNC(=O)c2ccc(Cl)cc2)cc1)C(=O)O | 1.4
10 | Cc1nnc(NS(=O)(=O)c2ccc(N)cc2)s1 | 0.85
11 | Cc1ccc(C(=O)c2ccc(CC(=O)O)n2C)cc1 | 279
12 | CCCOc1ccc2nc(NC(=O)OC)[nH]c2c1 | 1.26
13 | NC(=O)c1ccc[n+]([C@@H]2O[C@H](COP(=O)([O-])OP(=O)(O)OC[C@H]3O[C@@H](n4cnc5c(N)ncnc54)[C@H](O)[C@@H]3O)[C@@H](O)[C@H]2O)c1 | 1.11
14 | CCCCCCc1ccc(O)cc1O | 1.27
15 | NC(=O)c1cnccn1 | 1.78
16 | NC(N)=O | 1.06
17 | CC(CN(C)C)CN1c2ccccc2CCc2ccccc21 (stereo not given) | 1.16
18 | CC(=O)NS(=O)(=O)c1ccc(N)cc1 | 0.98
19 | NS(=O)(=O)c1cc2c(cc1Cl)NCNS2(=O)=O | 0.97
20 | O=C(O)C1=CCNCC1 | 1.18

Row | Compound | fold change
21 | CCN(CC)C(C)CN1c2ccccc2Sc2ccccc21 (stereo not given) | 1.55
22 | COc1ccc(C(=O)c2ccccc2)c(O)c1 | 0.92
23 | CCCCC1(COC(=O)CCC(=O)O)C(=O)N(c2ccccc2)N(c2ccccc2)C1=O | 0.82
24 | O=C(O)c1cccnc1Nc1cccc(C(F)(F)F)c1 | 1.08
25 | O=C(O)c1cn(C2CC2)c2cc(N3CCNCC3)c(F)cc2c1=O | 1.5
26 | Cc1ccc(/C(=C\CN2CCCC2)c2ccccn2)cc1 | 0.61
27 | Cc1cccc(Nc2ccccc2C(=O)O)c1C | 1.2
28 | Cn1c(=O)c2c(ncn2CC(O)CO)n(C)c1=O (stereo not given) | 1.13
29 | O=C1OCCN1/N=C/c1ccc([N+](=O)[O-])o1 | 1.79
30 | CC1(C)O[C@@H]2CC3C4C[C@H](F)C5=CC(=O)CC[C@]5(C)C4[C@@H](O)C[C@]3(C)[C@]2(C(=O)CO)O1 (stereo not given in full) | 1.35
31 | O=C(OCc1ccccc1)c1ccccc1 | 0.75
32 | CC(=O)[C@@]1(O)CCC2C3C[C@H](C)C4=CC(=O)C=CC4(C)[C@@]3(F)[C@@H](O)C[C@@]21C (stereo not given in full) | 1.43
33 | Cc1cc(C(C)(C)C)cc(C)c1CC1=NCCN1 | 1.28
34 | O=C(O)c1cc(=O)c2ccccc2[nH]1 | 1.38
35 | CC(C)COCC(CN(Cc1ccccc1)c1ccccc1)N1CCCC1 (stereo not given) | 0.78
36 | CCN1CCN(C(=O)NC(C(=O)NC2C(=O)N3C(C(=O)O)=C(CSc4nnnn4C)CSC23)c2ccc(O)cc2)C(=O)C1=O (stereo not given) | 0.74
37 | NC[C@H]1O[C@H](O[C@H]2[C@H](O)[C@@H](O[C@H]3O[C@H](CO)[C@@H](O)[C@H](N)[C@H]3O)[C@H](N)C[C@@H]2N)[C@H](O)[C@@H](O)[C@@H]1O | 1.87
38 | C[N+](C)(C)CCO | 0.93
39 | CC(=O)O[C@H]1C[C@@]2(C)[C@@H](C[C@@H](O)C3[C@]2(C)CC[C@H]2[C@H](C)[C@H](O)CC[C@]32C)/C1=C(/CCC=C(C)C)C(=O)O (stereo not given in full) | 1
40 | CSc1ccc2c(c1)N(CCC1CCCCN1C)c1ccccc1S2 (stereo not given) | 0.58
